Assay outcomes deposited in PubChem by National Center for Advancing Translational Sciences (NCATS).
AmpC inh no detg – blocks E. coli AmpC beta-lactamase in detergent-free assay; AmpC nitrocefin hydrolysis, absorbance 480 nm, 0.0001% Triton; P00811; Potency, µM (doses to about 57.1 µM), without a hit: at the highest dose activity change, negative = inhibition, hits mostly inhibitors; hit rate 0.52% among 330,000;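 also: plate controls were no compound for no effect and no enzyme for full effect; nearly all actives have a fitted effect of over 20% in size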
Target sequence (P00811 whole entry, looked up): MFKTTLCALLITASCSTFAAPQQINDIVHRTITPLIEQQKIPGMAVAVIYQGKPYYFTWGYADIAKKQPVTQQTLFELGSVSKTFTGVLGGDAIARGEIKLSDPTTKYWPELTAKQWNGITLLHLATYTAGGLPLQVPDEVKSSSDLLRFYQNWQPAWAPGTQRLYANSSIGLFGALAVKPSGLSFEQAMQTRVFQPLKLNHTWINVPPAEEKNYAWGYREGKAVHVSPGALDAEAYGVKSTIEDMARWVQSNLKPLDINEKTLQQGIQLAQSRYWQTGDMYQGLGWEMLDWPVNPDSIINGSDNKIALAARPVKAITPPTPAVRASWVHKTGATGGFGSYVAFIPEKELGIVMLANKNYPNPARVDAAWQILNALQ
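20 mM phosphate pH 7.0 + 0.01% (detergent screen) or 0.0001% Triton X-100; 5.3 nM AmpC reagent; cpd preinc 15 min RT; nitrocefin (800 uM stock) to start; A480 q20 s × 4 min; Activity was normalised to no-enzyme and no-compound control wells.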
Vaccinia Venus – vaccinia inhibition (Venus reporter) | Vaccinia virus Venus reporter expression, fluorescence | Potency, µM (series often up to 36.5 µM), inactives show at the top dose activity change, negative = inhibition, usual class: inhibitors | hit rate 0.46% among 330,000 | AID 720580; calls by dose curve; tested in A549 cells; also: nearly all actives have a fitted effect of over 30% in size
VACV mCherry inh – inhibitors of vaccinia virus infection (mCherry reporter signal); Vaccinia virus mCherry reporter infection, fluorescence; Potency, µM (top dose mostly 36.5 µM), inactives show at the highest dose activity change, negative = inhibition, usual class: inhibitors; hit rate 0.63% among 310,000; calls by dose curve; tested in A549 cells; also: nearly all actives have a fitted effect of over 35% in size
AmpC inh detg – inhibitors of E. coli AmpC beta-lactamase with detergent; P00811; Potency, µM (doses to about 114 µM), without a hit: at the highest dose activity change, negative = inhibition, actives largely listed as inhibitors; hit rate 0.041% among 370,000; AmpC hydrolysis of nitrocefin, absorbance 480 nm, 0.01% Triton;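 also: 0% = no-compound wells and -100% = no-enzyme wells; nearly all actives have a fitted effect of over 25% in size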
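AmpC (5.3 nM in the dispensed reagent) in 20 mM phosphate pH 7.0 with 0.01% (detergent screen) or 0.0001% Triton X-100 was preincubated with compounds for 15 min at room temperature. Nitrocefin was then added from an 800 uM solution, and hydrolysis was followed at 480 nm.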
An asterisk follows results filed as active; i = inactive; ? = inconclusive; · = no result shown. In the library only some 1.1% were active in any assay of this set; here they are far more common. Unless noted, calls follow the shape of the dose curve; as a rule, active = well fitted curve in the direction sought with a large enough effect; inconclusive = small, poorly fitted or top-dose-only effect, or another doubt; inactive = no such curve, though single readings can be large; an effect the other way counts as inactive or inconclusive. Unless noted, % is scaled to controls: 0 for no effect and ±100 for the full control effect; potency is read from the fitted curve at half-maximal effect.

SMILES	AmpC inh no detg	Vaccinia Venus	VACV mCherry inh	AmpC inh detg
O=C(NN=Cc1ccc(OC(F)F)cc1)c1ccc(NS(=O)(=O)c2cccs2)cc1	-41.9%	·	·	·
COc1ccc(C(=O)Nc2nc3ccc(OC)cc3s2)cc1	-49.3%	·	·	-3.6%
CC(NC(=O)C1CCOCC1)c1nnc2n1CCN(Cc1cc3c(cc1Cl)OCO3)CC2 (stereo not drawn)	·	-20.7%	0.0%	·
COc1cccc(CNCCc2c[nH]c3ccccc23)c1OCc1ccc(F)cc1	-9.3%	?	?	-14.3%
O=C1c2ccccc2NC(c2ccc(-c3cccc([N+](=O)[O-])c3)o2)N1O (stereo not drawn)	?	?	12.6µM*	-6.9%
Cc1cc(C)c(O)c(-c2cc(C(=O)Nc3ccc(S(=O)(=O)N4CCOCC4)cc3)[nH]n2)c1	28.6%	12.6µM*	10µM*	9.9%
CCN(CC)CCOc1ccc2c(c1)C(=NO)c1cc(OCCN(CC)CC)ccc1-2	4.4%	3.55µM*	8.91µM*	?
N#Cc1c(SCC(=O)Nc2cccc(C(F)(F)F)c2)sc2c(O)cc(=O)[nH]c12	22.4µM*	-3.7%	-8.7%	?
NC1=C(Br)C(=O)c2ccccc2C1=O	-20.1%	?	-48.9%	3.5%
CCC(=O)Nc1cccc(NC(=O)c2ccc3c(c2)OCO3)c1	0.141µM*	·	·	1.9%
CC(=O)Nc1ccc(NC(=O)c2cc(-c3cc(C)cc(C)c3O)n[nH]2)cc1	32.2%	·	·	-2.4%
CCN1/C(=C/c2ccc3cc(C)ccc3[n+]2CC)Sc2ccccc21	3.5%	·	·	0.1%
COc1ccc2nc(NC(=O)c3cccc(-c4cc5ccccc5oc4=O)c3)sc2c1	-26.7%	12.6µM*	?	?
Cc1cc(Nc2cccc([N+](=O)[O-])c2)c2ccccc2n1	-19.3%	?	?	1.0%
COc1cc(CNCCc2c[nH]c3ccccc23)ccc1OCc1ccc(F)cc1	15.2%	?	10µM*	-12.2%
COC(=O)c1ccc(NC2=C(Cl)C(=O)OC2OC(=O)c2ccccc2)cc1 (stereo not drawn)	4.47µM*	-3.2%	-17.1%	10µM*
O=C(c1ccc(Cn2cnnn2)cc1)N1CCOc2ccc(C(O)C3CCCCC3)cc2C1 (stereo not drawn)	·	-7.9%	-18.5%	·
COc1ccccc1NC(=O)CSc1sc2c(O)cc(=O)[nH]c2c1C#N	-38.7%	-11.0%	-5.3%	-1.1%
O=C(Nc1cc(C(=O)N2CCN(CCO)CC2)c2c(c1)ncn2C1CCCC1)c1ccccc1	·	0.0%	-3.0%	·
CCOc1ccc2nc(C)cc(Nc3cccc([N+](=O)[O-])c3)c2c1	-6.8%	?	11.2µM*	-7.2%
O=C(Nc1cccc(NC(=O)c2cccs2)c1)c1ccc2c(c1)OCCO2	7.08µM*	·	·	-3.8%
COc1ccc(OCC(=O)NNc2nc3ccccc3s2)cc1	10µM*	-10.6%	-7.2%	-5.8%
Cc1oc(-c2ccccc2NC(=O)C2CCCO2)nc1CNC(=O)c1cc(Cl)ccc1F (stereo not drawn)	·	-2.7%	-10.1%	·
COc1ccc2nc(NC(=O)c3ccc(NS(=O)(=O)c4cccs4)cc3)sc2c1	2.51µM*	-26.6%	?	?
COCC(=O)Nc1cc(C(=O)N2CCCCC2c2nccs2)c2c(c1)nc(-c1ccncc1)n2C (stereo not drawn)	·	-2.5%	-11.2%	·
SMILES	AmpC inh no detg	Vaccinia Venus	VACV mCherry inh	AmpC inh detg
COc1ccc(OC)c(-c2ccc(O)c(CN3CCc4c([nH]c5ccccc45)C3)c2)c1	·	-6.8%	-9.3%	·
CC[n+]1c(/C=C2\Sc3ccccc3N2C)ccc2cccc(C)c21	3.6%	i	14.1µM*	-11.4%
Cc1ccc(NC2=C(Cl)C(=O)OC2OC(=O)c2ccc(C)cc2)cc1 (stereo not drawn)	-47.1%	-8.1%	i	8.91µM*
Cc1cc(NC(=O)CSc2sc3c(O)cc(=O)[nH]c3c2C#N)ccc1Br	14.1µM*	2.3%	i	7.0%
COc1ccc(OC)c2sc(NNC(=O)COc3ccccc3)nc12	-22.9%	·	·	-3.4%
Cc1nc2c(nc1C)C(=O)c1ccccc1C2=O	·	3.98µM*	3.55µM*	·
O=C(Cc1cccs1)N[C@@H]1C(=O)N2C(C(=O)[O-])=C(C[n+]3ccccc3)CS[C@H]12	·	-7.4%	-13.4%	·
CCOC(=O)CN1CC23C=CC(O2)C(C(=O)Nc2ccc(C(C)=O)cc2)C3C1=O (stereo not drawn)	1.12µM*	-6.6%	20.9%	?
COc1ccc(/C(C)=N/NC(=O)c2ccc(NS(=O)(=O)c3cccs3)cc2)cc1	10µM*	·	·	-9.6%
O=C1c2ccccc2NC(c2ccc(-c3ccc(F)cc3)o2)N1O (stereo not drawn)	-26.8%	·	·	2.4%
COc1ccc2nc(NC(=O)CNS(=O)(=O)c3cccs3)sc2c1	?	-18.9%	-2.4%	-5.2%
COc1ccc2cc(CNCc3nonc3C)c(N3CCCC(CO)C3)nc2c1 (stereo not drawn)	·	-4.3%	-12.4%	·
Cc1ncc2c(c1CNS(=O)(=O)N(C)C)CCN(C(=O)c1ccc(F)cc1Cl)C2	·	-7.4%	-11.2%	·
O=C(CNC(=O)c1cccc(Br)c1)N/N=C/c1cc(Br)cc(Br)c1O	11.2µM*	·	·	5.1%
NC1=CC(=O)C(=O)c2ccccc21	·	?	14.1µM*	·
O=C(Nc1cccc(Cl)c1)c1ccc2c(c1)OCCO2	-29.2%	-9.2%	-14.1%	?
COc1cc(CN2CCCC(n3cc(C(=O)N4CCCCC4)nn3)C2)cc(OC)c1OC (stereo not drawn)	·	-4.3%	0.9%	·
O=C(c1ccncc1)N1CCC2(CCC(CNC(=O)C3(N4CCOCC4)CCCCC3)O2)CC1 (stereo not drawn)	·	10.4%	5.1%	·
COc1ccc2c(c1)-c1nc(-n3ncc(C(=O)NCC4CCCN(C)C4)c3C3CC3)ncc1CC2 (stereo not drawn)	·	0.3%	-14.3%	·
CCN(CC)S(=O)(=O)c1ccc2c(c1)C(=NO)c1cc(S(=O)(=O)N(CC)CC)ccc1-2	-51.1%	12.6µM*	11.2µM*	?
COC(=O)C1CCN(Cc2ccc3c(c2)CN(C(=O)c2cc(C)oc2C)CCO3)CC1	·	0.6%	-5.7%	·
O=C1C(=O)c2ccccc2-c2ccccc21	-18.0%	4.47µM*	2.82µM*	-4.2%
CCOC(=O)CN1CC23C=CC(O2)C(C(=O)NC2CCCCCC2)C3C1=O (stereo not drawn)	-2.9%	-16.0%	i	-11.7%
O=C(NN=Cc1ccccc1OC(F)F)c1ccc(NS(=O)(=O)c2cccs2)cc1	15.8µM*	-26.3%	-28.1%	·
O=C(Cn1cc2c(n1)CCCCC2)NCCCN1CCOCC1	44.7µM*	-9.1%	-17.9%	?
O=C(c1cccnc1)C1CCCN(Cc2ccc3c(c2)CN(C(=O)c2ccc4[nH]ccc4c2)CCO3)C1 (stereo not drawn)	·	10.0%	-2.3%	·
Cc1ccccc1NC1=C(Cl)C(=O)OC1OC(=O)c1ccco1 (stereo not drawn)	-40.9%	0.3%	-0.8%	?
COc1ccc2c(c1)-c1nc(-n3ncc(C(=O)NC[C@@H]4CCCN5CCCC[C@H]45)c3C)ncc1CC2	·	?	12.6µM*	·
CCN(CC)S(=O)(=O)c1ccc(C)c(C)c1	-11.9%	·	·	-4.6%
